In PubChem BioAssay (NCI):
About 83,000 compounds went through this panel and 20% of them were active in at least one assay; those are over-represented in the sample as a whole.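 48-hour exposure, single concentration, 96-well plates; percent growth endpoint where 0 means no net growth. Active: below 10.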 Values without a mark were called inactive. Active and inactive are the calls of the source.

What was measured:
Test in all cases: NCI-60 one-dose screen, 48 h (100 = growth as untreated, 0 = no growth, -100 = all killed)
Settings in all cases: 10 µM unless noted
SK-MEL-2 melanoma = tested on: SK-MEL-2 melanoma
EKVX NSCLC = tested on: EKVX NSCLC
SN12C renal = tested on: SN12C renal
UO-31 renal = tested on: UO-31 renal
TK-10 renal = tested on: TK-10 renal
ACHN renal = tested on: ACHN renal
CAKI-1 renal = tested on: CAKI-1 renal
A498 renal = tested on: A498 renal
CCRF-CEM leukemia = tested on: CCRF-CEM leukemia
MOLT-4 leukemia = tested on: MOLT-4 leukemia

SMILES | growth (SK-MEL-2 melanoma) | growth (EKVX NSCLC) | growth (SN12C renal) | growth (UO-31 renal) | growth (TK-10 renal) | growth (ACHN renal) | growth (CAKI-1 renal) | growth (A498 renal) | growth (CCRF-CEM leukemia) | growth (MOLT-4 leukemia)
O=C(Nc1cccc2ccccc12)NC1CC1 | 121% | 109% | 106% | 88% | 117% | 101% | 96.5% | 112% | 97.5% | 92.6%
O=[N+]([O-])c1ccc(O)cc1Br | 97.8% | 98% | 98% | 83.8% | 99.9% | 99.2% | 94.5% | 81.6% | 95.2% | 104%
N#Cc1ccc2c(c1)C(=O)c1c-2n(CCCN)c(=O)c2cc([N+](=O)[O-])ccc12 | -52.2% (active) | -88% (active) | -100% (active) | -100% (active) | -100% (active) | -100% (active) | -91.4% (active) | -39.3% (active) | -72.6% (active) | -62.2% (active)
c1ccc(-c2oc(-c3ccccc3)c(CN3CCCCC3)c2CN2CCCCC2)cc1 | 48.4% | 41% | 31.2% | 18.5% | 42.2% | 44.9% | 38.1% | 17.5% | 24.1% | 15.2%
COc1ccc(-c2ccc(=O)oc2-c2cc(OC)c(OC)c(OC)c2)cc1O | 39.6% | 30.9% | 25.7% | 32.4% | 68% | 38.9% | -15.8% (active) | -39.7% (active) | 7.05% (active) | 2.3% (active)
COc1cc(OCc2cccc(Br)c2C)cc(OC)c1C=O | 88% | 80.8% | 77.5% | 71.8% | 45.4% | 90.7% | 24.2% | -88.7% (active) | 77% | 80.2%
CC(C)(C)CC(C)(C)NC(=O)Nc1ncccc1OCc1ccccc1 | 83.5% | 93.3% | 89.5% | 73.9% | 96.3% | 94.4% | 80.2% | 92.7% | 94.2% | 89.1%
CCCCCCCC[C@@H]1N[C@@H](C(=O)OC)Cc2c1[nH]c1ccccc21 | 109% | 92% | 97.4% | 73.9% | 101% | 94.6% | 78.8% | 88.7% | 92.3% | 93%
CC(O)(c1ccccc1)C(c1ccccc1)C1CCCCN1 (stereo not given) | 117% | 104% | 93.1% | 93.5% | 102% | 107% | 102% | 106% | 101% | 99.7%
Clc1cccc(Nc2ncnc3ccc(-c4cnc5[nH]ccc5c4)cc23)c1 | 81.3% | 10% | 77.3% | 54.9% | 14.4% | 47.1% | 49% | 23.1% | 66.7% | 50.1%
COc1ccc(OC)c(/C=N/Nc2ncnc3c2c(C)nn3C)c1 | 105% | 94.8% | 91.4% | 82.9% | 105% | 105% | 98.7% | 64.4% | 103% | 93.9%
O=C1/C(=C/c2cccc(F)c2)CN(C(=O)C(Cl)Cl)C/C1=C\c1cccc(F)c1 | -38.1% (active) | -7.73% (active) | -90.3% (active) | -85.5% (active) | -78.8% (active) | -97.7% (active) | -75.6% (active) | -80.1% (active) | 0.153% (active) | -23.3% (active)
CCOC(=O)C(=O)C(C(=O)OCC)c1ccccc1 (stereo not given) | 101% | 103% | 108% | 87.7% | 106% | 105% | 97.9% | 107% | 90.4% | 90%
O=C1C(Cl)=C(Nc2ccc(S(=O)(=O)N3CCOCC3)cc2)C(=O)c2ccccc21 | 108% | 53.5% | 78.4% | 52.8% | 105% | 59% | 78.5% | 68.8% | 6.98% (active) | 5.92% (active)
O=C1/C(=C/c2ccccc2Br)COc2ccc(O)cc21 | 107% | 96.6% | 49.5% | 58.8% | 105% | 74.6% | 72.5% | 113% | 3.07% (active) | 27.2%
CCOC(=O)C/C(=N\Nc1cc(=O)[nH]c2ccc(Br)cc12)C(=O)OCC | 103% | 109% | 100% | 71.4% | 126% | 95.7% | 83.1% | 122% | -36.7% (active) | -15.7% (active)
COc1ccc(/C=C(\C#N)n2nnc3cc(Cl)ccc32)cc1 | 26.1% | 11.4% | 11.7% | 25.9% | 25.6% | 14.6% | 32.7% | -23.5% (active) | 12.4% | 14.2%
COC1/C=C/OC2(C)Oc3c(C)c(O)c4c(O)c(c(/C=N/Nc5ccc([N+](=O)[O-])cc5[N+](=O)[O-])c(O)c4c3C2=O)NC(=O)C(C)=C/C=C/C(C)C(O)C(C)C(O)C(C)C(OC(C)=O)C1C (stereo not given) | 30.5% | 45.1% | -5.59% (active) | 70.2% | 25.7% | 28.1% | 74.2% | 96% | 6.19% (active) | 0.359% (active)
O=C1NC2(Nc3ccccc31)C(=O)Nc1c(Cl)cc(Cl)cc12 (stereo not given) | 119% | 98.8% | 106% | 78.5% | 206% | 107% | 85.1% | 106% | 103% | 93%
CCC1=C[C@@H]2C[C@]3(C(=O)OC)c4[nH]c5ccccc5c4CC[N@+](CC(=O)Nc4cc5c(cc4OC)N(C)[C@H]4[C@@](O)(C(=O)OC)[C@H](OC(C)=O)[C@]6(CC)C=CCN7CC[C@]54[C@@H]76)(C2)[C@H]13 | 105% | 105% | 105% | 84.4% | 98.6% | 106% | 93.2% | 121% | 80.6% | 108%
Cc1ccc(Nn2c(SCC(=O)Nc3nc(-c4ccccc4)cs3)nc(C)c2C)cc1 | 81.4% | 49.7% | 64.3% | 51.6% | 72.7% | 60.9% | 53.6% | 92.5% | 57.7% | 54.7%
Cn1c(=O)cc2c3c(c(NCCCO)ccc31)C(=O)c1ccccc1-2 | 73.9% | 73.2% | 46.8% | 13.1% | 29.1% | 25.3% | 44.7% | 64.2% | 48.3% | 19.2%
CCOC(=O)[C@@H]1CSC(CC)=C(C(=O)O)N1 | 111% | 105% | 98.4% | 85.1% | 110% | 97.6% | 97.1% | 108% | -12.6% (active) | -5.82% (active)
COc1ccc(\C=N/N=C(N)/C(N)=N\N=C/c2ccc(OC)cc2)cc1 | 95.5% | 95.6% | 111% | 89.1% | 101% | 100% | 89.8% | 96.3% | -48.3% (active) | 109%
O=c1c2ccccc2n2cnc3ccc(Cl)c1c32 | 96.5% | 62.7% | 76.1% | 44.8% | 49.2% | 50.5% | 43.1% | 54.1% | 95.7% | 89%
